The values below come from PubChem BioAssay (NCI).

The panel holds about 79,000 compounds, 15% with a hit somewhere; the sample as a whole holds those more often. A number with no mark means an inactive call. Calls of active or inactive are those of the source. Cut-off read from the data, not from the text of the source: active = growth inhibition above about 70%; inactive = the rest.

Assay [1] can be described thus: NCI Yeast Anticancer Drug Screen. Data for the rad50 strain (AID 155).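 Note: 0% = growth of vehicle-only cultures of the same strain.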 The settings on record: S. cerevisiae rad50 strain growth inhibition, hits give high values. In a few lines:
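A DNA repair-deficient yeast mutant serves as the test organism; compound-induced growth inhibition is calculated against vehicle-treated cells.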

The nature of assay [2]: NCI Yeast Anticancer Drug Screen. Data for the mec2-1 strain (AID 157). As to conditions: S. cerevisiae mec2-1 strain, hits give high values. In a few lines: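 Each compound was tested on mec2-1 yeast, a strain altered in DNA damage repair or cell cycle control. Growth inhibition is reported relative to vehicle.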
A short description of assay [3]: NCI Yeast Anticancer Drug Screen. Data for the sgs1 mgt1 strain (AID 161).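 Note: 0% = growth of cultures given vehicle only.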 The settings on record: S. cerevisiae sgs1 mgt1 strain, hits give high values. The procedure, abridged: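 Mutant yeast exposed to compound; growth scored against vehicle-only wells.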
A short description of assay [4]: NCI Yeast Anticancer Drug Screen. Data for the cln2 rad14 strain (AID 165).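 Note: 0% = growth equal to vehicle treated cultures.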 As to conditions: S. cerevisiae cln2 rad14 strain, hits give high values. The procedure, abridged: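 Test compounds were added to cln2 rad14 yeast cultures; inhibition of growth was then determined by comparison with vehicle treatment.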
The nature of assay [5]: NCI Yeast Anticancer Drug Screen. Data for the bub3 strain (AID 167). The settings on record: S. cerevisiae bub3 mutant strain, hits give high values. In a few lines:
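Inhibition values come from growth of compound-treated mutant yeast normalised to vehicle-treated controls.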

The nature of assay [6]: NCI Yeast Anticancer Drug Screen. Data for the mlh1 rad18 strain (AID 175). As to conditions: S. cerevisiae mlh1 rad18 strain growth inhibition, hits give high values. The procedure, abridged:
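Inhibition values reflect reduced growth of mutant yeast versus vehicle-treated controls following compound exposure; the mutations affect DNA damage repair.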

Where [7] appears, read: at 5.0 µM (retest, dose inferred, filed as 0.5).
[8] abbreviates: at 50.0 µM (retest, dose inferred, filed as 5.0).

As to `C/C(=N/NC(=S)N1CCCC1)c1cccc(/C(C)=N\NC(=S)N2CCCC2)n1`, the growth inhibition in assay [1] (setting [7]) is 11%; in assay [1] (setting [8]) it was 12%; in assay [1] (at 50.0 µM), 15.2%; in assay [2] (setting [7]), 13%; in assay [2] (setting [8]), 28%; in assay [2] (at 50.0 µM), -14.9%. Also, the growth inhibition in assay [3] (setting [7]) is -17%; in assay [3] (setting [8]), -4%; in assay [3] (at 50.0 µM) it was -6.45%; in assay [4] (setting [7]), 1%; in assay [4] (setting [8]), -4%; in assay [4] (at 50.0 µM) it was -3.15%. Further, the growth inhibition is -3% in assay [5] (setting [7]); 5% in assay [5] (setting [8]); -8.05% in assay [5] (at 50.0 µM); 17% in assay [6] (setting [7]); 18% in assay [6] (setting [8]); 1.65% in assay [6] (at 50.0 µM).

Consider `N/N=C(/N)SCCCCCCCCCCS/C(N)=N/N`, for which the growth inhibition in assay [1] (setting [7]) was -6%; in assay [1] (setting [8]), 5%; in assay [1] (at 50.0 µM), 21.4%; in assay [2] (setting [7]), -4%; in assay [2] (setting [8]) it was 78% (active); in assay [2] (at 50.0 µM), 48.5%. Also, the growth inhibition is -35% in assay [3] (setting [7]); 76% (active) in assay [3] (setting [8]); 82.3% (active) in assay [3] (at 50.0 µM); -10% in assay [4] (setting [7]); -28% in assay [4] (setting [8]); 51.9% in assay [4] (at 50.0 µM). Further, the growth inhibition in assay [5] (setting [7]) was -6%; in assay [5] (setting [8]), 7%; in assay [5] (at 50.0 µM) it was 15.2%; in assay [6] (setting [7]) it was -8%; in assay [6] (setting [8]) it was 39%; in assay [6] (at 50.0 µM), 79.8% (active).

Regarding `NC(=O)CCSC(=S)N1CCOCC1`, the growth inhibition in assay [1] (setting [7]) was -2%; in assay [1] (setting [8]) it was -16%; in assay [1] (at 50.0 µM) it was -8.55%; in assay [2] (setting [7]) it was -5%; in assay [2] (setting [8]), -2%; in assay [2] (at 50.0 µM) it was -16.6%. The growth inhibition in assay [3] (setting [7]) was -3%; in assay [3] (setting [8]), 4%; in assay [3] (at 50.0 µM), -8.35%; in assay [4] (setting [7]) it was 4%; in assay [4] (setting [8]) it was -2%; in assay [4] (at 50.0 µM), 29.1%. Further, the growth inhibition is 39% in assay [5] (setting [7]); -5% in assay [5] (setting [8]); -1.85% in assay [5] (at 50.0 µM); 1% in assay [6] (setting [7]); 2% in assay [6] (setting [8]); -17.4% in assay [6] (at 50.0 µM).

As to `Cc1ccc(O)c(Cc2cccc(Cl)c2)c1`, the growth inhibition is -2% in assay [1] (setting [7]); 99% (active) in assay [1] (setting [8]); 99.3% (active) in assay [1] (at 50.0 µM); -7% in assay [2] (setting [7]); 99% (active) in assay [2] (setting [8]); 99.5% (active) in assay [2] (at 50.0 µM). Moreover, the growth inhibition in assay [3] (setting [7]) was -2%; in assay [3] (setting [8]) it was 99% (active); in assay [3] (at 50.0 µM), 99.5% (active); in assay [4] (setting [7]), -21%; in assay [4] (setting [8]) it was 99% (active); in assay [4] (at 50.0 µM), 99% (active). In addition, the growth inhibition in assay [5] (setting [7]) is -22%; in assay [5] (setting [8]) it was 99% (active); in assay [5] (at 50.0 µM), 99.3% (active); in assay [6] (setting [7]), 0%; in assay [6] (setting [8]), 99% (active); in assay [6] (at 50.0 µM), 99.2% (active).

`Cn1nc(N)c2cccnc21`: the growth inhibition in assay [1] (setting [7]) is 3%; in assay [1] (setting [8]), 19%; in assay [1] (at 50.0 µM), -1.25%; in assay [2] (setting [7]), -5%; in assay [2] (setting [8]), 3%; in assay [2] (at 50.0 µM), 1.7%. Further, the growth inhibition was -1% in assay [3] (setting [7]); 6% in assay [3] (setting [8]); 14.3% in assay [3] (at 50.0 µM); 3% in assay [4] (setting [7]); 1% in assay [4] (setting [8]); 45.1% in assay [4] (at 50.0 µM). Further, the growth inhibition was 2% in assay [5] (setting [7]); 2% in assay [5] (setting [8]); -6.1% in assay [5] (at 50.0 µM); 1% in assay [6] (setting [7]); 10% in assay [6] (setting [8]); 0.35% in assay [6] (at 50.0 µM).

Regarding `O=C1/C(=C/c2ccccc2)CCC/C1=C\c1ccc(O)c(CN2CCCCC2)c1`, the growth inhibition in assay [1] (setting [7]) was 25%; in assay [1] (setting [8]) it was 42%; in assay [1] (at 50.0 µM), -4.05%; in assay [2] (setting [7]), 16%; in assay [2] (setting [8]), 27%; in assay [2] (at 50.0 µM), 1.95%. Further, the growth inhibition in assay [3] (setting [7]) was 26%; in assay [3] (setting [8]), 47%; in assay [3] (at 50.0 µM), 88.8% (active); in assay [4] (setting [7]) it was 18%; in assay [4] (setting [8]), 12%; in assay [4] (at 50.0 µM), 74.9% (active). Also, the growth inhibition was 21% in assay [5] (setting [7]); 32% in assay [5] (setting [8]); 82.2% (active) in assay [5] (at 50.0 µM); 25% in assay [6] (setting [7]); 44% in assay [6] (setting [8]); 90.8% (active) in assay [6] (at 50.0 µM).

On to `c1ccc(C2=NC(=c3ccc(=C4N=C(c5ccccc5)C(c5ccccc5)=N4)cc3)N=C2c2ccccc2)cc1`, for which the growth inhibition in assay [1] (setting [7]) is 3%; in assay [1] (setting [8]), 44%; in assay [1] (at 50.0 µM), 86.6% (active); in assay [2] (setting [7]), 3%; in assay [2] (setting [8]), 17%; in assay [2] (at 50.0 µM), 65.6%. In addition, the growth inhibition was -2% in assay [3] (setting [7]); 48% in assay [3] (setting [8]); 59.9% in assay [3] (at 50.0 µM); 7% in assay [4] (setting [7]); 5% in assay [4] (setting [8]); 29.6% in assay [4] (at 50.0 µM). Besides, the growth inhibition was 3% in assay [5] (setting [7]); 8% in assay [5] (setting [8]); 51.3% in assay [5] (at 50.0 µM); 1% in assay [6] (setting [7]); 19% in assay [6] (setting [8]); 93.7% (active) in assay [6] (at 50.0 µM).
